Source: PubChem BioAssay
AMA1 RON2 block: inhibitors of Plasmodium falciparum AMA1-RON2 interaction; AlphaScreen AMA1-biotinylated RON2 peptide binding; Potency, µM (titrated, usually from 58.2 µM), inactives show top-dose activity change, negative = inhibition, hits mostly inhibitors; hit rate 0.2% among 360,000; AID 720542;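 also: potency is read from the fitted curve at half-maximal effect; 0% = vehicle wells and -100% = peptide control; nearly all actives have a fitted effect of over 45% in size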
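AMA1 (3D7) with his tag at 25 nM final met compounds first, then biotinylated RON2 peptide at 25 nM; detection used donor plus acceptor beads, 10 µg/mL apiece, read by AlphaScreen after 30 min at room temperature.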
Shiga toxin inh: inhibitors of Shiga toxin in Vero cells; Vero cells, Shiga toxin protein synthesis inhibition reporter; inhibition, % at 38.7 µM; hit rate 9.2% among 290,000; AID 2315; in the data active = inhibition mostly above about 28%, no sharp cut-off; inactive = mostly below about 43%; also: 0% is about no effect
CHX counter: counter-screen hit for Shiga toxin inhibitors, cycloheximide; cell reporter, cycloheximide protein synthesis inhibition counterscreen; max response, %; hit rate 12% among 300,000; AID 2314; in the data active = max response mostly above about 13%, no sharp cut-off; inactive = mostly below about 14%; also: read at 38.3 µM for the half of the compounds with a filed dose; 0% is about no effect
Pf growth 96h: P. falciparum growth inhibition at 96 hours; P. falciparum luciferase reporter growth, 96 h; Potency, µM (titrated, usually from 28.7 µM), without a hit: top-dose activity change, negative = inhibition, usual class: inhibitors; hit rate 6.9% among 320,000; AID 504834; also: potency is read from the fitted curve at half-maximal effect; % is scaled to controls: 0 for no effect and ±100 for the full control effect
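Infected RBCs, 2% Hct / 0.05% parasitemia final; luciferase-reporter P. falciparum; cpd 96 h, 37 C, 5% CO2; luciferase detection reagent; luminescence.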
Pf growth 48h: inhibits P. falciparum growth in the first generation, 48 h | hit rate 5.9% among 310,000 | P. falciparum luciferase growth in erythrocytes, 48 h | Potency, µM (top dose mostly 28.7 µM), inactives show top-dose activity change, negative = inhibition, actives largely listed as inhibitors; also: potency is read from the fitted curve at half-maximal effect; % is scaled to controls: 0 for no effect and ±100 for the full control effect
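Luminescence readout; reporter = integrated firefly luciferase in P. falciparum. RBC culture at 2% hematocrit, 0.1% parasitemia final, 37 C/5% CO2; decreased signal taken as growth inhibition.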
SARS PLP yeast: SARS-CoV PLP inhibition in yeast | S. cerevisiae expressing SARS-CoV PLpro, growth rescue | Potency, µM (highest dose often 32.9 µM), for inactives: at the top dose activity, positive = growth rescue, most hits filed as activators | hit rate 0.19% among 330,000; calls by dose curve; also: potency is read from the fitted curve at half-maximal effect; 0% is about no effect; nearly all actives have a fitted effect of over 55% in size
An asterisk follows results filed as active; i = inactive; ? = inconclusive; / = not tested or not shown; [ ] = dose if it differs, or a comment. The list is not random: actives were taken first. Their share in the collection is about 19%. Unless noted, calls follow the shape of the dose curve; as a rule, active = well fitted curve in the direction sought with a large enough effect; inconclusive = small, poorly fitted or top-dose-only effect, or another doubt; inactive = no such curve, though single readings can be large; an effect the other way counts as inactive or inconclusive.

SMILES	AMA1 RON2 block	Shiga toxin inh	CHX counter	Pf growth 96h	Pf growth 48h	SARS PLP yeast
O=C1CSc2ccc(C(=O)O)cc2N1	1%	-9	-3	12µM*	3%	1%
COc1ccc(-c2nc(C(=O)NCCCN3CCOCC3)cc3c2[nH]c2ccccc23)cc1OC	-4%	-12	-5	5.2µM*	?	1%
O=C(Nc1ccc2c(c1)OCO2)[C@@H]1[C@@H]2C(=O)N(C3CCCCC3)C(=O)[C@@H]2C2c3ccccc3C=CN21 (stereo partly drawn)	/	-1	0	-11%	?	1%
COc1ccc(C(=O)On2c(-c3ccc(Br)cc3)nc3ccccc3c2=O)cc1	24%	93*	32*	56%	1%	-30%
C/C(=N\NC(=O)OC(C)(C)C)c1ccc(-n2ccnc2)cc1	9%	16	13	?	213%	1%
Cc1csc(SCC(=O)Nc2ccc(C)c(F)c2)n1	4%	/	/	?	-12%	6%
CN(Cc1ccccc1)C(=O)c1ccc2sc([C@H]3C[C@H](O)[C@@H](CO)O3)nc2c1	6%	/	/	/	/	/
CCn1c(SCC(=O)N(C)c2ccccc2)nc2c([nH]c3ccccc32)c1=O	-10%	0	7	?	?	10%
COc1cccc(-c2cccc(NC(=O)C3CCN(Cc4nccs4)CC3)c2)c1	5%	-2	1	?	-26%	?
O=C(NC1CCCCC1)c1cc(-c2cccc(Cl)c2)on1	9%	39*	27*	?	106%	1%
O=C(Nc1ccc(NS(=O)(=O)c2ccccc2)cc1)c1ccccc1Cl	5%	/	/	/	/	-1%
CCC(=O)Nc1cccc(-c2cn3cccc(C)c3n2)c1	23%	54*	39*	244%	101%	0%
Cc1ccc(S(=O)(=O)Nc2ccc3nc(-c4cccn4C)[nH]c3c2)cc1	-24%	37*	24*	/	?	-5%
CCCCn1nnc(N(C(=O)c2cccs2)C(=O)c2cccs2)n1	9%	86*	37*	11%	47%	-1%
Cc1occc1C(=O)N/N=C/c1ccccc1[N+](=O)[O-]	-3%	64*	62*	154%	111%	-1%
CCOCc1cc(=O)[nH]c(SC)n1	14%	7	-3	-15%	2%	4%
CC(=O)N(C)c1ccc(NC(=O)c2ccc([N+](=O)[O-])cc2Cl)cc1	-9%	66*	17	13%	23%	-1%
O=C(O)c1cccc(-n2cccc2/C=C2/NC(=O)N(c3cccc(Cl)c3)C2=O)c1	0%	18	2	3%	-2%	3%
Cc1ccc(C)c(S(=O)(=O)N2CCN(C(=O)[C@@H](NC(=O)c3ccc(F)cc3)C(C)C)CC2)c1	-1%	/	/	?	9.3µM*	0%
CCN(Cc1ccccc1)C(=O)CN1C(=O)COc2ccc(S(=O)(=O)N3CCCCCC3)cc21	-10%	-11	4	?	10µM*	6%
CCC(C)(C)n1nnnc1C(c1cc2cc(C)ccc2[nH]c1=O)N1CCCc2ccccc21 (stereo not drawn)	13%	22	8	?	/	-10%
CCN(CC(O)Cn1c2ccccc2c2ccccc21)S(=O)(=O)c1ccc(C)cc1 (stereo not drawn)	1%	-7	-1	/	/	-20%
COC(=O)N1c2ccccc2C=Cc2ccccc21	-18%	-12	-3	-90%	?	0%
COc1ccc(OC)c(N2C(=O)CCCC2=O)c1	30%	-3	-5	35%	38%	3%
O=C(CSc1nnc(-c2ccccc2F)o1)NC1CC1	6%	/	/	/	/	-1%
SMILES	AMA1 RON2 block	Shiga toxin inh	CHX counter	Pf growth 96h	Pf growth 48h	SARS PLP yeast
COc1ccc(N2C(=O)[C@@H]3[C@H](C2=O)[C@H]2c4ccccc4C=CN2[C@@H]3C(C)=O)cc1	24%	-5	-4	-10%	-9%	-2%
CCOC(=O)c1sc(=S)n(C)c1NC(=O)c1ccccc1	0%	13	-3	-16%	9%	19%
CC1(C)CC(=O)c2cnc(NC(=O)CSc3nc4ccccc4o3)nc2C1	-3%	55	16*	25%	45%	19%
Cc1noc(C)c1-c1ccc(C(=O)NCc2cccc(Cl)c2)c2occc12	8%	/	/	/	/	/
Cc1cc(N2CCOCC2)nc2ccc(NC(=O)CCC(=O)N3CCC(C)CC3)cc12	6%	103	8	31%	-18%	-1%
NC(=S)Nc1cccc(-c2n[nH]c(=S)o2)c1	39%	-2	-3	3%	1%	-1%
CC(=O)c1c(C)[nH]c(C(=O)COc2ccc3ccc(=O)oc3c2)c1C	-15%	/	/	?	10µM*	3%
CC(C)c1ccccc1NC(=O)COC(=O)C1(C)CC1(Cl)Cl (stereo not drawn)	3%	5	-3	29%	?	-10%
CCCCN(C(=O)c1cc(S(=O)(=O)N2CCOCC2)ccc1N1CCOCC1)c1ccccc1	25%	/	/	/	/	/
COCC(=O)Nc1ccc(C(C)C)cc1	-6%	110*	37*	/	114%	-6%
CCOc1ccc(S(=O)(=O)N2CCC(C(=O)OC(C)C(=O)NC3CCCCC3C)CC2)cc1 (stereo not drawn)	14%	/	/	13µM*	8.3µM*	3%
Cc1nnc(NC(=O)CCC(=O)N2CCN(CCOc3cccc4ccccc34)CC2)s1	-16%	-11	-1	?	?	2%
CC(/C=N/NC(=O)c1cc(C2CC2)[nH]n1)=C\c1ccccc1	-1%	24	9.5*	0%	2%	0%
Cc1[nH]c2ccccc2c1C(=O)COC(=O)Cn1cnc2ccccc21	-4%	-10	-1	-10%	4%	4%
CCOCCCNC(=S)NC1CC2CCC(C1)N2Cc1ccccc1 (stereo not drawn)	4%	-18	-2	?	-15%	0%
CCC(/C=C1\Sc2ccc(OC)cc2N1CCO)=C\c1sc2ccc(OC)cc2[n+]1CCO	0%[2.32 µM]	-3	-5	7.4µM*	0.59µM*	-57%
Cc1ccc(C(=O)OCC(=O)c2ccccc2)cc1	46%	48*	23*	?	276%	-3%
O=C(Nc1ccc2c(c1)OCCO2)C1CC(c2ccccc2Cl)=NO1 (stereo not drawn)	-5%	117*	61*	185%	62%	0%
COc1ccc(OCC(O)CNC(C)c2ccccc2)cc1 (stereo not drawn)	8%	-4	10	?	-16%	-2%
